Some test systems named below: HCT-15 colon; HT29 colon; SNB-75 CNS; SNB-19 CNS; U251 CNS; SK-MEL-5 melanoma; UACC-62 melanoma; LOX IMVI melanoma; SK-MEL-28 melanoma; SK-MEL-2 melanoma; EKVX NSCLC; SN12C renal; UO-31 renal; TK-10 renal; ACHN renal; CAKI-1 renal; A498 renal; CCRF-CEM leukemia; MOLT-4 leukemia; PC-3 prostate.
Common to all, as to assay: NCI-60 one-dose screen, 48 h (100 = growth as untreated, 0 = no growth, -100 = all killed)
Holding throughout (settings): 10 µM unless noted

About 83,000 compounds went through this panel and 20% of them were active in at least one assay; those are over-represented in the sample as a whole.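 How to read the values: 0–100, growth inhibition (40 = 60% inhibited); 0, no net growth; -100 to 0, cell death (-40 = 40% of starting cells died; -100 = all dead).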 A number with no mark means an inactive call. Activity calls are given as the source filed them. How the source made its calls: active means growth percent below 10; inactive means the rest.

Regarding `CCc1ccc(CCC(=O)Nc2ncc(Cc3ccc(Cl)cc3)s2)o1`, the growth in the assay with HCT-15 colon was 21.9%; with HT29 colon it was 8.1% (active); in the assay with SNB-75 CNS it was -7.87% (active); with SNB-19 CNS, 50.6%; with U251 CNS it was 22.8%; with SK-MEL-5 melanoma it was 34.6%. In addition, the growth with UACC-62 melanoma was 33.3%; in the assay with LOX IMVI melanoma, 47.6%; with SK-MEL-28 melanoma it was 66.3%; in the assay on SK-MEL-2 melanoma, 44.1%; in the assay with EKVX NSCLC, 37.2%; in the assay with SN12C renal, 44.8%. In addition, the growth in the assay on UO-31 renal is 43%; in the assay on TK-10 renal it was 60%; in the assay on ACHN renal, 48.3%; with CAKI-1 renal, 31.9%; with A498 renal it was 0.963% (active); with CCRF-CEM leukemia, 22.4%. Also, the growth in the assay with MOLT-4 leukemia was 36.5%.

Regarding `NC(=O)OCCn1cc(-c2nc(-c3c[nH]c4ncccc34)cs2)c2ccccc21`, the growth with HCT-15 colon is 28%; with HT29 colon it was 8.34% (active); in the assay on SNB-75 CNS, 10.6%; with SNB-19 CNS it was 42.2%; in the assay with U251 CNS, 20%; in the assay with PC-3 prostate, 33.2%. Moreover, the growth was 32.9% in the assay on UACC-62 melanoma; 30.1% with LOX IMVI melanoma; 61.7% in the assay on SK-MEL-28 melanoma; 2.38% (active) in the assay on SK-MEL-2 melanoma; 42.1% in the assay with EKVX NSCLC; 49.1% in the assay with SN12C renal. In addition, the growth in the assay with UO-31 renal was 34.1%; in the assay with TK-10 renal, 62.3%; in the assay on ACHN renal it was 38%; with CAKI-1 renal it was 34.5%; with A498 renal it was -11.7% (active); in the assay with CCRF-CEM leukemia, 21.7%. Besides, the growth with MOLT-4 leukemia is 19.6%.

As for `C=CCn1c(SCC(=O)Nc2ccc(C(=O)/C=C/c3cc(OC)c(OC)c(OC)c3)cc2)nnc1-c1cc(-c2ccc(OC)cc2)nc2ccccc12`, the growth in the assay with HCT-15 colon was 83.4%; in the assay on HT29 colon, 101%; in the assay with SNB-75 CNS it was 85.1%; with SNB-19 CNS, 90.3%; with U251 CNS, 88.3%; in the assay on PC-3 prostate, 80%. For the same molecule, the growth with UACC-62 melanoma is 90.1%; in the assay with LOX IMVI melanoma, 94.9%; in the assay on SK-MEL-28 melanoma, 101%; with SK-MEL-2 melanoma, 102%; in the assay with EKVX NSCLC, 100%; in the assay with SN12C renal, 90.3%. The growth with UO-31 renal is 76.3%; in the assay with TK-10 renal, 121%; with ACHN renal, 89.2%; with CAKI-1 renal, 81.5%; in the assay on A498 renal it was 89%; in the assay with CCRF-CEM leukemia, 66.6%. In addition, in the assay with MOLT-4 leukemia, the growth was 66.4%.

For `O=C(CCCCCCCCC(=O)N/N=C\c1cc(Cl)ccc1O)N/N=C\c1cc(Cl)ccc1O`, the growth with HCT-15 colon is 15.6%; in the assay with HT29 colon, 58.9%; in the assay with SNB-75 CNS, 55.6%; in the assay with SNB-19 CNS, 34.8%; in the assay with U251 CNS it was 29.5%; with PC-3 prostate it was 26.6%. Besides, the growth in the assay with SK-MEL-5 melanoma was -37.9% (active); with UACC-62 melanoma, 0.989% (active); with LOX IMVI melanoma, 14.1%; in the assay on SK-MEL-28 melanoma, 41.7%; in the assay on SK-MEL-2 melanoma, 18.6%; with EKVX NSCLC, 54.7%. Also, the growth is 19% in the assay on UO-31 renal; 45.7% with TK-10 renal; 9.47% (active) in the assay with ACHN renal; 11.6% in the assay on CAKI-1 renal; 73.4% in the assay on A498 renal; 12.1% with CCRF-CEM leukemia. Further, the growth in the assay on MOLT-4 leukemia was 15.3%.

On to `O=C1/C=C/[C@@H](O)[C@@H]2C[C@@H](O)C[C@H]2/C=C/CCC[C@H](CCOCc2ccccc2)O1`, for which the growth in the assay with HCT-15 colon was 8.84% (active); in the assay on HT29 colon, -23.2% (active); in the assay with SNB-75 CNS, 33.2%; in the assay with SNB-19 CNS, 33.1%; in the assay on U251 CNS, 18.4%; in the assay with SK-MEL-5 melanoma it was -88.3% (active). Besides, the growth in the assay with UACC-62 melanoma is 6.3% (active); in the assay with LOX IMVI melanoma it was -59.7% (active); with SK-MEL-28 melanoma, -2.95% (active); with SK-MEL-2 melanoma, -24.1% (active); in the assay on EKVX NSCLC, 1.3% (active); with SN12C renal, 10.6%. For the same molecule, the growth in the assay with UO-31 renal is 12.2%; in the assay with TK-10 renal it was -17.6% (active); in the assay with ACHN renal, 5.36% (active); with CAKI-1 renal it was -28.2% (active); in the assay with A498 renal, -28.5% (active); in the assay with CCRF-CEM leukemia, 27.5%. In addition, in the assay on MOLT-4 leukemia, the growth is 7.56% (active).

Consider `COc1ccc(NC(=O)c2sc3nc4c(cc3c2N)CCCC4)cc1`, for which the growth in the assay on HCT-15 colon was 28.6%; with HT29 colon it was 0.414% (active); in the assay on SNB-75 CNS it was 17.3%; in the assay with SNB-19 CNS it was 34.7%; in the assay with U251 CNS, 22.6%; in the assay with PC-3 prostate it was 26.9%. Also, the growth was 43% in the assay with UACC-62 melanoma; 35.8% in the assay with LOX IMVI melanoma; 62.3% with SK-MEL-28 melanoma; 34.9% in the assay on SK-MEL-2 melanoma; 44.3% in the assay with EKVX NSCLC; 60.8% with SN12C renal. For the same molecule, the growth was 48% with UO-31 renal; 38.8% with TK-10 renal; 49.3% with ACHN renal; 38.5% in the assay with CAKI-1 renal; 5.75% (active) with A498 renal; 9.46% (active) in the assay on CCRF-CEM leukemia. In addition, the growth in the assay on MOLT-4 leukemia is 21.5%.

`Cc1ccc(/C=C2\CN(C(=O)C(Cl)Cl)C/C(=C\c3ccc(C)cc3)C2=O)cc1`: the growth in the assay on HCT-15 colon is -39.2% (active); with HT29 colon it was -5.72% (active); in the assay on SNB-75 CNS it was -30.2% (active); in the assay on SNB-19 CNS, -53.7% (active); with U251 CNS, -94.9% (active); in the assay with PC-3 prostate it was -49.3% (active). Further, the growth in the assay with UACC-62 melanoma is -67.2% (active); with LOX IMVI melanoma it was -92.2% (active); in the assay on SK-MEL-28 melanoma it was -56.1% (active); in the assay on SK-MEL-2 melanoma, -5.43% (active); in the assay with EKVX NSCLC, -48.7% (active); in the assay on SN12C renal, -51.3% (active). Moreover, the growth with UO-31 renal is -100% (active); in the assay on TK-10 renal, -63.1% (active); in the assay with ACHN renal, -97.8% (active); in the assay on CAKI-1 renal, -49.6% (active); in the assay with A498 renal it was -89.3% (active); in the assay with CCRF-CEM leukemia it was 9.16% (active). In the assay with MOLT-4 leukemia, the growth was 0.0942% (active).

For `CS(=O)(=O)Nc1cc(-c2ccc3ncnc(Nc4ccc5c(cnn5Cc5cccnc5)c4)c3c2)cnc1Cl`, the growth was 84.7% in the assay with HCT-15 colon; 65.2% in the assay with HT29 colon; -12.1% (active) with SNB-75 CNS; 60.1% in the assay on SNB-19 CNS; 55.4% in the assay with U251 CNS; 52.2% in the assay on PC-3 prostate. The growth in the assay on SK-MEL-5 melanoma was 50.9%; in the assay with UACC-62 melanoma, 25.9%; in the assay on LOX IMVI melanoma, 39.2%; with SK-MEL-28 melanoma, 29.4%; with SK-MEL-2 melanoma, 14%; in the assay on EKVX NSCLC it was 68.2%. The growth in the assay on UO-31 renal is 47.9%; in the assay on TK-10 renal it was 49%; in the assay with ACHN renal, 75.8%; with CAKI-1 renal it was 40.2%; in the assay on A498 renal, 19.2%; in the assay on CCRF-CEM leukemia it was 32.9%. The growth with MOLT-4 leukemia was 24.7%.

For the origin of these results see PubChem BioAssay (NCI).
